Data reported in PubChem BioAssay (Tox21).
A number with no mark means an inactive call. Records with an inconclusive call do not appear. A call without a number means that no potency is given here. The source made the active and inactive calls. Unless noted, calls follow the shape of the dose curve; as a rule, active = well fitted curve in the direction sought with a large enough effect in the repeat runs; inconclusive = weak or mixed curves; inactive = no such curve, though single readings can be large; an effect the other way counts as inactive or inconclusive.

How the values were obtained:
[1] = qHTS assay to identify small molecule agonists of H2AX (AID 1224845; active = well fitted activation curve with a large enough effect in the signal ratio in the repeat runs, not every such curve was filed as active; the % refers to the signal ratio)
Outline: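 Wild-type CHO-K1 cells, plated overnight, exposed 3hr at 37C to 15 concentrations (0.76% DMSO final). Lysed, then HTRF anti-pH2AX (S139) cryptate and anti-H2AX-d2 antibodies, 24 hr room temperature; 665/620 nm emission read.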

[2] = qHTS assay to identify small molecule agonists of H2AX - cell viability counter screen (AID 1224847; calls by dose curve; also: nearly all actives have a fitted effect of over 30% in size; also: potency is read from the fitted curve at half-maximal effect)
Outline: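 Read-out: CellTiter-Glo luminescence, 30 min RT. Cells: wild-type CHO-K1, 1000/well, 10% FBS, plated overnight at 37C. Treatment: 15 concentrations, 3 hr, 37C, 0.76% DMSO.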

[3] = qHTS assay to identify small molecule antagonists of the estrogen related receptor (ERR) signaling pathway from Tox21 library (AID 1224848); also: nearly all actives have a fitted effect of over 50% in size
Outline: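 Quantitative high-throughput format: ERR reporter cells (2,000/well) pre-incubated 6 h, treated 18 h at 37 C with compounds in DMSO alongside positive and negative controls, then read by ONE-Glo luminescence.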

[4] = qHTS RealTime-Glo MT Cell Viability Assay in HepG2 cells - 24 hour (AID 1224867); also: nearly all actives have a fitted effect of over 50% in size
Outline: (§1)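 qHTS, HepG2, 600 cells/well, RealTime-Glo (NanoLuc + prosubstrate) added with cells; 5 h preincubation; DMSO compound addition; 37 C; luminescence at 0/8/16/24/32/40 h.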

[5] = qHTS RealTime-Glo MT Cell Viability Assay in HEK293 cells - 32 hour (AID 1224868); also: nearly all actives have a fitted effect of over 50% in size; also: potency is read from the fitted curve at half-maximal effect
Outline: (§2)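 Assay medium contained NanoLuc luciferase plus cell-permeant prosubstrate, added with HEK293 cells at 600 cells/well. After 5 h at 37 C/5% CO2 compounds were added; plates stayed at 37 C for 40 h with serial luminescence reads.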

[6] = A CellTox Green Cytotoxicity Assay to monitor cytotoxicity in HEK293 cells - 0 hour (AID 1224869); also: nearly all actives have a fitted effect of over 50% in size
Outline: (§3)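 Real-time, in one plate: 600 HEK293 cells/well with dead-cell DNA dye, pinned compound after 5 h, 37 C incubation over 40 h; viable cells give no appreciable fluorescence.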

[7] = qHTS RealTime-Glo MT Cell Viability Assay in HepG2 cells - 40 hour (AID 1224870); also: nearly all actives have a fitted effect of over 50% in size; also: potency is read from the fitted curve at half-maximal effect
Outline: (§4)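 HepG2 cells (600/well) mixed with RealTime-Glo MT reagent, settled 5 h at 37 C/5% CO2 before compound addition. Nonlytic NanoLuc luminescence from viable-cell prosubstrate reduction read repeatedly during 40 h treatment at 37 C.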

[8] = A CellTox Green Cytotoxicity Assay to monitor cytotoxicity in HEK293 cells - 40 hour (AID 1224871); also: nearly all actives have a fitted effect of over 45% in size; also: potency is read from the fitted curve at half-maximal effect
Outline: as §3

[9] = qHTS RealTime-Glo MT Cell Viability Assay in HEK293 cells - 16 hour (AID 1224872); also: nearly all actives have a fitted effect of over 50% in size; also: potency is read from the fitted curve at half-maximal effect
Outline: as §2

[10] = qHTS RealTime-Glo MT Cell Viability Assay in HepG2 cells - 8 hour (AID 1224873); also: nearly all actives have a fitted effect of over 55% in size
Outline: as §4

[11] = A CellTox Green Cytotoxicity Assay to monitor cytotoxicity in HEK293 cells - 24 hour (AID 1224875); also: nearly all actives have a fitted effect of over 45% in size; also: potency is read from the fitted curve at half-maximal effect
Outline: as §3

[12] = A CellTox Green Cytotoxicity Assay to monitor cytotoxicity in HepG2 cells - 16 hour (AID 1224876); also: nearly all actives have a fitted effect of over 45% in size; also: potency is read from the fitted curve at half-maximal effect
Outline: (§5)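 Cytotoxicity was tracked as dead-cell DNA fluorescence in HepG2 cells treated with test compounds at 37 C; each time-point value comes from one kinetic series spanning 0, 8, 16, 24, 32 and 40 h.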

[13] = qHTS RealTime-Glo MT Cell Viability Assay in HepG2 cells - 32 hour (AID 1224877); also: nearly all actives have a fitted effect of over 55% in size; also: potency is read from the fitted curve at half-maximal effect
Outline: as §1

[14] = A CellTox Green Cytotoxicity Assay to monitor cytotoxicity in HepG2 cells - 24 hour (AID 1224878); also: nearly all actives have a fitted effect of over 45% in size; also: potency is read from the fitted curve at half-maximal effect
Outline: as §5

[15] = A CellTox Green Cytotoxicity Assay to monitor cytotoxicity in HepG2 cells - 40 hour (AID 1224879); also: nearly all actives have a fitted effect of over 40% in size; also: potency is read from the fitted curve at half-maximal effect
Outline: as §5

[16] = qHTS assay to identify small molecule agonists of the estrogen related receptor (ERR) signaling pathway from Tox21 library (AID 1224849; calls by dose curve; also: nearly all actives have a fitted effect of over 15% in size); details: ERR reporter cell line, ONE-Glo luciferase, 18 h; at 92.4 µM (top of the series) unless noted
Outline: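 Luciferase activity in ERR pathway reporter cells served as the agonist readout; exposure lasted 18 h at 37 C, with ONE-Glo detection after 30 min at room temperature.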

[17] = qHTS RealTime-Glo MT Cell Viability Assay in HEK293 cells - 40 hour (AID 1224874); details: RealTime-Glo luminescence; max response: hits give low values; also: nearly all actives have a fitted effect of over 50% in size; also: potency is read from the fitted curve at half-maximal effect
Outline: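 Kinetic, non-lysing viability readout. Seed HEK293 (600/well) with reagent, incubate 5 h at 37 C/5% CO2, pin 23 nL compound in DMSO, incubate at 37 C, read luminescence at 0, 8, 16, 24, 32, 40 h.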

[18] = qHTS assay to identify small molecule agonists of the hypoxia (HIF-1) signaling pathway - cell viability counter screen (AID 1224844; calls by dose curve; also: nearly all actives have a fitted effect of over 50% in size; also: potency is read from the fitted curve at half-maximal effect)
Outline: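 In this counter screen, HRE-bla ME-180 cell viability after 17 hrs of compound exposure at 37C was read by CellTiter-Glo luminescence, multiplexed with the beta-lactamase reporter measurement.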

[19] = qHTS assay to identify small molecule agonists of the hypoxia (HIF-1) signaling pathway (AID 1224846; active = well fitted activation curve with a large enough effect in the signal ratio in the repeat runs, not every such curve was filed as active; the % refers to the signal ratio)
Outline: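 ME-180 HRE-bla reporter cells; compounds in DMSO, 17 h at 37C; read-out beta-lactamase via CCF4-AM FRET.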

Which results are given for `O=C(O)CCCCCCCCCCCBr`?
Potency [1]: inactive; Potency [2]: inactive; Potency [3]: inactive; Potency [4]: inactive; Potency [5]: inactive; Potency [6]: inactive; Potency [7]: inactive; Potency [8]: inactive; Potency [9]: inactive; Potency [10]: inactive; Potency [11]: inactive; Potency [12]: inactive; Potency [13]: inactive; Potency [14]: inactive; Potency [15]: inactive

For `CCC(=O)C1CC(C(C)C)CC=C1C` (centres undefined), which Potency [1] is on record?
Its Potency is “inactive”.

What about the Potency [2] of the same compound?
Its Potency is “inactive”.

What about the Potency [3] of the same compound?
The Potency was “inactive”.

And the activity change, positive = activation [16]?
Its activity change, positive = activation is 5.57%.

What about the Potency [4] of the same compound?
Its Potency is “inactive”.

What about the Potency [5] of the same compound?
The Potency was “inactive”.

What about the Potency [7] of the same compound?
The Potency was “inactive”.

And the Potency [8]?
The Potency was “inactive”.

And the Potency [9]?
The Potency was “inactive”.

What about the Potency [10] of the same compound?
The Potency was “inactive”.

And the max response [17]?
Its max response is 9.7%.

What about the Potency [11] of the same compound?
Its Potency is “inactive”.

What about the Potency [13] of the same compound?
The Potency was “inactive”.

What about the Potency [14] of the same compound?
Its Potency is “inactive”.

And the Potency [15]?
Its Potency is “inactive”.

For `COc1cc(Nc2c(C#N)cnc3cc(OCCCN4CCN(C)CC4)c(OC)cc23)c(Cl)cc1Cl`, which Potency [18] is on record?
The Potency was “inactive”.

And the outcome [19]?
Its outcome is “inactive”.

And the Potency [2]?
Its Potency is 55.2 µM (active).

And the Potency [5]?
The Potency was 8.49 µM (active).

And the Potency [6]?
Its Potency is “inactive”.

And the Potency [7]?
Its Potency is 23.9 µM (active).

And the Potency [8]?
The Potency was 21.3 µM (active).

What about the Potency [9] of the same compound?
The Potency was 19 µM (active).

And the Potency [17]?
Its Potency is 7.56 µM (active).

What about the Potency [11] of the same compound?
The Potency was 21.3 µM (active).

And the Potency [12]?
The Potency was 23.9 µM (active).

And the Potency [13]?
The Potency was 21.3 µM (active).

What about the Potency [14] of the same compound?
The Potency was 16.9 µM (active).

What about the Potency [15] of the same compound?
Its Potency is 9.52 µM (active).

Which Potency [18] does the source give for `CC1(C)[C@H](C(=O)O)N2C(=O)C[C@H]2S1(=O)=O` here?
Its Potency is “inactive”.

And the Potency [2]?
The Potency was “inactive”.

And the Potency [3]?
The Potency was “inactive”.

And the activity change, positive = activation [16]?
The activity change, positive = activation was 5.98% [at 42.5 µM].

And the Potency [4]?
Its Potency is “inactive”.

And the Potency [5]?
Its Potency is “inactive”.

What about the Potency [6] of the same compound?
The Potency was “inactive”.

What about the Potency [7] of the same compound?
The Potency was “inactive”.

What about the Potency [8] of the same compound?
Its Potency is “inactive”.

What about the Potency [9] of the same compound?
Its Potency is “inactive”.

What about the Potency [10] of the same compound?
Its Potency is “inactive”.

What about the max response [17] of the same compound?
The max response was 1.99%.

And the Potency [11]?
Its Potency is “inactive”.

What about the Potency [12] of the same compound?
The Potency was “inactive”.

And the Potency [13]?
Its Potency is “inactive”.

And the Potency [14]?
Its Potency is “inactive”.

And the Potency [15]?
The Potency was “inactive”.

Which results are given for `Cc1cc(O)ccc1O`?
Potency [2]: 51 µM (active); Potency [3]: inactive; activity change, positive = activation [16]: -73.6% (active); Potency [4]: inactive; Potency [6]: inactive; Potency [7]: inactive; Potency [10]: inactive; Potency [12]: inactive; Potency [13]: inactive; Potency [14]: inactive; Potency [15]: inactive

Which Potency [18] does the source give for `O=c1cc(-c2ccccc2)oc2ccc3ccccc3c12` here?
The Potency was 24.5 µM (active).

And the Potency [2]?
Its Potency is 25.3 µM (active).

And the Potency [3]?
The Potency was “inactive”.

What about the activity change, positive = activation [16] of the same compound?
Its activity change, positive = activation is -35% (active).

What about the Potency [4] of the same compound?
The Potency was “inactive”.

What about the Potency [5] of the same compound?
Its Potency is “inactive”.

And the Potency [6]?
The Potency was “inactive”.

And the Potency [7]?
The Potency was “inactive”.

What about the Potency [9] of the same compound?
The Potency was “inactive”.

What about the Potency [10] of the same compound?
Its Potency is “inactive”.

What about the max response [17] of the same compound?
Its max response is -4.42%.

And the Potency [11]?
Its Potency is “inactive”.

What about the Potency [12] of the same compound?
Its Potency is 24.5 µM (active).

What about the Potency [13] of the same compound?
Its Potency is “inactive”.

What about the Potency [14] of the same compound?
Its Potency is 24.5 µM (active).

What about the Potency [15] of the same compound?
Its Potency is 17.4 µM (active).

What does the source list for `Brc1cc2ccccc2c2ccccc12`?
Potency [18]: 44 µM (active); activity change, positive = activation [16]: -24%; Potency [4]: inactive; Potency [6]: inactive; Potency [7]: inactive; Potency [10]: inactive; Potency [11]: inactive; Potency [12]: inactive; Potency [13]: inactive; Potency [14]: inactive; Potency [15]: 39.2 µM (active)
